Screens from PubChem.
This is a sample that favours compounds with a hit; in the whole collection about 1.7% have one here.
RecA splice inh – Mtb RecA intein splicing inhibition; P9WHJ3; cell-free RecA intein splicing, fluorescence; inhibition, % (test concentration not listed); hit rate 0.75% among 290,000; AID 2221; in the data active = inhibition above about 30%;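 note: 0% = vehicle wells and 100% = reference inhibitor control wells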
Target sequence (P9WHJ3 whole entry, looked up, canonical isoform): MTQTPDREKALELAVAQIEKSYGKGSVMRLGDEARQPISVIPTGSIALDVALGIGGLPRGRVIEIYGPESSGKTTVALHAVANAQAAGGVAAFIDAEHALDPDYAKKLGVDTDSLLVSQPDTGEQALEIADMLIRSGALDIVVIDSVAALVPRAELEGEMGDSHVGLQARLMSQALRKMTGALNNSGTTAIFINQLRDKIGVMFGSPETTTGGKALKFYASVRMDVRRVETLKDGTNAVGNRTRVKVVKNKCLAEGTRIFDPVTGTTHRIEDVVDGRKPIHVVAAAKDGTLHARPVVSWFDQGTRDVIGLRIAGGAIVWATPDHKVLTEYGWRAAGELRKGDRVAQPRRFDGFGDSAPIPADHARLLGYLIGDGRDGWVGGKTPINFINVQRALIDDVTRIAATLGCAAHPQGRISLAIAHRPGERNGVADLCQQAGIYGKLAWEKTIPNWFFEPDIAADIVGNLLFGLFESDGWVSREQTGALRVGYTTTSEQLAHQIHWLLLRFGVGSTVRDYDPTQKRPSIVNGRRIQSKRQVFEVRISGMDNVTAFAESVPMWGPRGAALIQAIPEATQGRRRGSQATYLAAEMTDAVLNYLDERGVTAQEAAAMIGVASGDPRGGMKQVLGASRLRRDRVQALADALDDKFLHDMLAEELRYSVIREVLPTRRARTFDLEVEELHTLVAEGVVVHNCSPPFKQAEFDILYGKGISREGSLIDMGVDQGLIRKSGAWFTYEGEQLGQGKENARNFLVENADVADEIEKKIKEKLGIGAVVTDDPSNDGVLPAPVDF
PfHsp40 rescue – rescue of PfHsp40-mediated yeast toxicity | growth rescue, % at 12.5 µM | AID 504582 | hit rate 0.68% among 340,000 | S. cerevisiae expressing PfHsp40, growth rescue, ATP luminescence; in the data active = growth rescue above about 28%, passing the limit was not always enough;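 note: yeast W303a lacking pdr1 and pdr3 grown in galactose medium; growth measured after three days at 30 °C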
Mtb hypoxia inh – reduces hypoxia-regulated biosensor signal in M. tuberculosis; hit rate 0.1% among 300,000; AID 1159583; fluorescence inhibition, % (concentration not given with the values); M. tuberculosis hypoxia-regulated fluorescent reporter, fluorescence; in the data active = fluorescence inhibition mostly above about 23%, no sharp cut-off; inactive = mostly below about 17%
CCHF vOTU inh-1 – CCHFV vOTU protease inhibition. Pep-AMC fluorescence. inhibition, % at 11.5 µM. hit rate 0.55% among 370,000. AID 651958; note: 0% = vehicle wells with enzyme and 100% = no enzyme wells
Mtb bLac sens – beta-lactam sensitization of Mtb H37Rv. hit rate 0.27% among 330,000. inhibition, % at 25 µM. M. tuberculosis H37Rv growth with meropenem, percent inhibition. AID 434955; call rule not given here;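 note: growth measured after seven days incubation then overnight dye step; 0% = bacteria only wells and 100% = bacteria with antibiotic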
CCHF vOTU inh-2 – CCHFV vOTU protease inhibition, confirmation; inhibition, % at 11.5 µM; hit rate 17% among 1,900; Recombinant CCHFV vOTU, Pep-AMC fluorescence; shares compounds with CCHF vOTU inh-1
The depositor's hits bear a star; nt = not tested or not shown. Cut-off read from the data, not from the text of the source, unless noted: active = inhibition above about 30%; inactive = the rest.

SMILES | RecA splice inh | PfHsp40 rescue | Mtb hypoxia inh | CCHF vOTU inh-1 | Mtb bLac sens | CCHF vOTU inh-2
O=C(O)c1ccc(N/N=C/c2ccc(-c3ccc(Br)cc3)o2)cc1 | -74 | 0 | nt | 33* | 99 | -3
O=C(Cn1cnc2ccccc2c1=O)NCCC(=O)Nc1ccc(F)cc1 | -2 | 2 | 0 | 56* | 2 | -16
COc1ccccc1NC(=S)N/N=C1\CC(C)(C)Oc2ccc(O)cc21 | -20 | 0 | nt | 0 | -4 | nt
CC(=NNC(=O)c1cccc(S(=O)(=O)Nc2ccc(C)cc2C)c1)c1ccncc1 | nt | nt | -5 | nt | nt | nt
O=C(O)c1cccc(S(=O)(=O)Nc2cc(Cl)ccc2Cl)c1 | 1 | -1 | 9 | 5 | 1 | nt
C=C1C(O)CC(C(C)C)N(CC(C)C)S1(=O)=O (stereo unspecified) | nt | nt | 8 | nt | nt | nt
CC(=NNC(=O)CN1CCN(S(=O)(=O)c2ccc(Br)cc2)CC1)c1cccnc1 | nt | nt | 8 | nt | nt | nt
C=CCc1cccc(/C=N/c2ncccc2O)c1O | 0 | -1 | nt | 59* | 4 | 16
C=Cc1cnc([N+](=O)[O-])n1C | nt | nt | nt | 30* | nt | -18
CCCC(=Nc1ccccc1)C1=C(O)C(C(=O)OC)C(C)(C)CC1=O (stereo unspecified) | 1 | 0 | -1 | -12 | -1 | nt
Cc1ccc(C=NNC(=O)CNC(=O)COc2ccccc2)cc1 | nt | nt | 3 | nt | nt | nt
CC(/C=C1\SC(=S)N(c2ccc(C(=O)O)cc2)C1=O)=C\c1ccccc1 | 2 | 0 | nt | 30* | 6 | 4
CCOC(=S)NC(=O)c1sc2ccccc2c1Cl | 13 | 3 | 10 | 34* | 8 | -3
Cc1ccc(C)c(N2CCN(C(=O)CCc3nc(-c4ccccc4C)no3)CC2)c1 | nt | 6 | -10 | 36* | nt | 4
CCOC(=O)c1c(NC(=O)COC(=O)Cn2cnc3ccccc32)sc2c1CCC(C)C2 (stereo unspecified) | nt | 4 | 9 | 47* | -6 | 9
CCOC(=O)C1C2COc3ccc(C)cc3C2N2C(=O)c3ccc(C)cc3NC(=O)[C@@]12C (stereo partly specified) | nt | nt | 1 | nt | nt | nt
Nc1nc(Nc2ccccc2)n[nH]1 | -5 | 2 | 15 | 32* | -10 | -22
CC(C)Oc1cccc(C(=O)C2CCCN(C(=O)c3cc(C(F)(F)F)[nH]n3)C2)c1 (stereo unspecified) | -1 | 1 | 1 | 28 | -7 | nt
Cc1cc2c(=Cc3ccc(N(C)C)cc3)c3ccccc3n2[n+]1C | nt | 180* | nt | 34* | nt | 9
CCNC(=S)NN=Cc1cn(Cc2ccccc2F)c2ccccc12 | nt | nt | 13 | nt | nt | nt
COc1cc(C(=O)NNC(=O)CCOc2ccccc2C)cc(OC)c1OC | nt | 0 | 5 | 5 | -4 | nt
CCCCC[C@@H]1C=C(C(=O)O)[C@H](c2ccc(Cl)c(Cl)c2)N1S(=O)(=O)c1ccc(C)cc1 | nt | -1 | -4 | 37* | -8 | 21
COC(=O)c1ccc(C=NNc2nc(-c3ccccc3)cs2)cc1 | nt | nt | 12 | nt | nt | nt
CC(=O)N1CCn2c3c(c(=O)c4cc(C)ccc42)CCC31 (stereo unspecified) | nt | 0 | 8 | 101* | 4 | 16
O=S(=O)(N=C(NS(=O)(=O)c1ccccc1)c1ccccc1)c1ccccc1 | nt | nt | 6 | nt | nt | nt
CCOc1ccccc1OCCn1ncc2ccc(OC)c(OC)c2c1=O | -1 | 0 | nt | 3 | -1 | nt
CCCCCCCCN1C(=O)[C@H](CC(=O)N2CCN(C(=O)c3ccco3)CC2)C[C@@]2(C(=O)OC)CCCCC=C12 | nt | nt | nt | 30* | nt | -2
COc1cc(/C=N/NC(=O)[C@H](Cc2c[nH]c3ccccc23)NC(=O)OCC(C)C)cc([N+](=O)[O-])c1O | 0 | 0 | nt | 36* | 12 | 0
COc1ccc(C2CC(c3ccccc3OC(C)=O)=NN2C(=O)/C=C/c2ccccc2)cc1OC (stereo unspecified) | 25 | 1 | 4 | -2 | 4 | nt
O=C(NN=Cc1ccc(N2CCCC2)c([N+](=O)[O-])c1)c1cccnc1 | nt | nt | 14 | nt | nt | nt
